Test results as given in PubChem BioAssay (NCATS).
Records with an inconclusive call do not appear. Entries that show only a call come without a potency. Calls of active or inactive are those of the source. The call rests on the fitted dose curve; in most records, active means well fitted curve in the direction sought with a large enough effect; inconclusive means small, poorly fitted or top-dose-only effect, or another doubt; inactive means no such curve, though single readings can be large; an effect the other way counts as inactive or inconclusive.

Key:
[1] = molecular target: Aldehyde dehydrogenase, mitochondrial (Homo sapiens) (UniProt P05091); assay: qHTS for Inhibitors of the Aldehyde Dehydrogenase Family (ALDH2) Primary screen (AID 2061308); further: nearly all actives have a fitted effect of over 55% in size
[2] = molecular target: Retinaldehyde dehydrogenase 3 (Homo sapiens) (UniProt P47895); assay: qHTS for Inhibitors of the Aldehyde Dehydrogenase Family (ALDH1A3) Primary screen (AID 2061315)

SMILES: Cc1cc2c(s1)c1cnn(Cc3cccc(C(F)(F)F)c3F)c(=O)c1n2C
- Potency [1]: inactive
- Potency [2]: inactive

SMILES: COc1ccc(C2=Nn3c(nnc3-c3ccccc3Cl)SC2)cc1OC1CCCC1
- Potency [1]: inactive
- Potency [2]: inactive

SMILES: NC(=O)C1CCN(c2ncc(-c3cccc(F)c3)s2)CC1
- Potency [1]: inactive
- Potency [2]: inactive

SMILES: CC(C)c1ccccc1SC1=NS(=O)(=O)c2ccccc21
- Potency [1]: inactive
- Potency [2]: inactive

SMILES: CC(=O)Nc1ccc(-c2nc3ccccc3s2)cc1
- Potency [1]: inactive
- Potency [2]: inactive

SMILES: N#Cc1cccc(-c2csc(N3CCC(C(N)=O)CC3)n2)c1
- Potency [1]: inactive
- Potency [2]: inactive

SMILES: O=C([C@H](Cc1ccc(O[S+](=O)([O-])c2cccc3cccnc23)cc1)N[S+](=O)([O-])c1cccnc1)N1CCN(c2ccccc2)CC1
- Potency [1]: inactive
- Potency [2]: inactive

SMILES: O=S(=O)(Nc1cccc2cccnc12)c1ccc(Br)s1
- Potency [1]: inactive
- Potency [2]: inactive

SMILES: Cc1cc(C)nc(NC(=S)N2CCN(c3ncccc3Cl)CC2)c1
- Potency [1]: inactive
- Potency [2]: inactive

SMILES: O=S(=O)(Nc1nccs1)c1ccc(NCc2cccc(Cl)c2O)cc1
- Potency [1]: inactive
- Potency [2]: inactive

SMILES: Cc1cccc(CNc2ncnc3ccc(-c4ccc5c(c4)OCO5)cc23)c1
- Potency [1]: inactive
- Potency [2]: inactive

SMILES: O=S(=O)(NCc1cccc2ccccc12)c1cc(Cl)c(Oc2cccc(N3CCNCC3)c2)s1
- Potency [1]: inactive
- Potency [2]: inactive

SMILES: CC(C)c1ccccc1-c1ncc(F)c(NCc2ccc(-n3ccnn3)cc2)n1
- Potency [1]: inactive
- Potency [2]: inactive

SMILES: Cc1nc(NCc2ccccc2)c2nc(-c3ccccc3)n(CC(C)(C)CN(C)C)c2n1
- Potency [1]: inactive
- Potency [2]: inactive

SMILES: Cn1c2ccsc2c2cnn(Cc3ccc(F)cc3)c(=O)c21
- Potency [1]: inactive
- Potency [2]: inactive
